Assay results as given in PubChem BioAssay AID488954 (The Scripps Research Institute Molecular Screening Center, 2010).
This is one part of the list.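 The calls were made as follows: active = mean activation above a set limit carried over from the earlier primary screen (cut at about 22% in these data); inactive = the rest.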

What follows are compounds tested against Caspase-3 (Homo sapiens) (UniProt P42574) (assay: procaspase-3 activation, retest of hits – biochemical, absorbance, PC-3 D3A mutant, triplicate, confirmation (AID 488954)). Conditions: recombinant PC-3 D3A, Ac-DEVD-pNA absorbance 405 nm; at 8.5 µM; stronger effect = higher value; 100% is higher-enzyme control.
Chain of Caspase-3 (Homo sapiens) (P42574 whole entry D9A/D28A/D175A): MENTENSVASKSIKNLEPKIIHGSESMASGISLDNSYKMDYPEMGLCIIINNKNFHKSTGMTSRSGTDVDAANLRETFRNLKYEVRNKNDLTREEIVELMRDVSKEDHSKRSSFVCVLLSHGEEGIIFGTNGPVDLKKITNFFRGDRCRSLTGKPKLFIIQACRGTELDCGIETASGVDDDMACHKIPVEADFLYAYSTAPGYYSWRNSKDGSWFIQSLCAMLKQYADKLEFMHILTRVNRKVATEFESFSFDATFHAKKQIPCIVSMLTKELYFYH

activation, inactive:
Oc1ccccc1C1=NN(c2ccccc2)C(c2ccccc2)C1 (stereo unspecified) -13.4%
COC(=O)c1cnc(Nc2cc(C)ccc2OC)c2ccccc12 -14.1%
COc1ccc(CCNC(=O)COC(=O)c2ccc[nH]c2=O)cc1 5.06%
COc1ccc(-c2sc3ccc(OC)cc3c2C#Cc2ccccn2)cc1 14.4%
Cc1nn(C)cc1CNC(=O)Nc1ccc(Cl)cc1 3.2%
COC(=O)Cc1cc(=O)oc2c(C)c(O)ccc12 -12.9%
CN1CCN(CCCNC(=O)c2ccc(/C=C3\Oc4ccccc4N(Cc4ccc(Cl)cc4)C3=O)cc2)CC1 -14.8%
COc1ccc2nc(Nc3nc4ccc(NC(C)=O)cc4s3)sc2c1 -1.02%
CCOc1ccc2nc(NCCNS(=O)(=O)c3ccccc3)c(C#N)cc2c1 -14.1%
COc1ccccc1NS(=O)(=O)c1ccc(C(=O)N2CCN(c3ccccc3O)CC2)cc1 5.8%
O=C(CCNS(=O)(=O)c1ccccc1C(F)(F)F)NCc1ccc2c(c1)OCO2 5.75%
